Test results taken from PubChem BioAssay (NCATS).
Records with an inconclusive call do not appear. Calls of active or inactive are those of the source. Calls follow the shape of the dose curve; as a rule, active = well fitted curve in the direction sought with a large enough effect; inconclusive = small, poorly fitted or top-dose-only effect, or another doubt; inactive = no such curve, though single readings can be large; an effect the other way counts as inactive or inconclusive.

How the values were obtained:
[1] = tested on: Zika virus NS2B-NS3 protease (linked construct); assay: Confirmatory screen NINDS AMC qHTS for Zika virus inhibitors (AID 1347152); also: nearly all actives have a fitted effect of over 70% in size; also: potency is read from the fitted curve at half-maximal effect
In short: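 In this dose-response qHTS, AMC release from 10 microM Bz-Nle-KRR-AMC by 1 nM linked protease is measured over 15 minutes (about 20% conversion) at pH 8.0. Percent inhibition is fitted to a 4-parameter Hill curve.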

[2] = tested on: Zika virus NS2B-NS3 protease (unlinked complex); assay: Confirmatory screen GU AMC qHTS for Zika virus inhibitors (AID 1347153); also: nearly all actives have a fitted effect of over 70% in size;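 as to Potency: enzyme at 25 nM with substrate at 10 µM below its Km of 18.3 µM; potency is read from the fitted curve at half-maximal effect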
In short: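 Compounds were preincubated 15 min at room temperature with 25 nM noncovalent NS2B-NS3 protease at pH 8.0; AMC substrate added at 10 microM and 15-min fluorescence gain (340/450 nm) converted to percent inhibition, fitted 4-parameter.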

[3] = Confirmatory screen GU Rhodamine qHTS for Zika virus inhibitors qHTS (AID 1347157); also: nearly all actives have a fitted effect of over 70% in size; also: potency is read from the fitted curve at half-maximal effect
In short: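 Percent inhibition derives from the 15-min fluorescence change (ex 480, em 540 nm), normalized to no-enzyme and no-inhibitor wells. Reactions contained 25 nM NS2B-NS3 complex and 1.5 microM substrate in 10 mM Tris-HCl pH 8.0.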

[4] = tested on: Zika virus NS2B-NS3 protease (unlinked complex); assay: Primary screen GU Rhodamine qHTS for Zika virus inhibitors: Unlinked NS2B-NS3 protease assay (AID 1347159); also: nearly all actives have a fitted effect of over 60% in size; also: potency is read from the fitted curve at half-maximal effect
In short: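 Percent inhibition came from the 15-min rise in Rhodamine110 fluorescence (1.5 microM substrate, ~15% conversion), normalized to no-inhibitor and no-enzyme wells and Hill-fitted. Unlinked protease, 25 nM, pH 8.0 Tris buffer; compounds up to 114 microM, 15-min preincubation.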

[5] = tested on: Zika virus NS2B-NS3 protease (linked construct); assay: Primary screen NINDS Rhodamine qHTS for Zika virus inhibitors (AID 1347160); also: potency is read from the fitted curve at half-maximal effect; nearly all actives have a fitted effect of over 55% in size
In short: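 Rhodamine110-peptide cleavage (1.5 µM substrate) by 25 nM linked NS2B-NS3 enzyme at pH 8.0 (Tris, Tween 20), after 15 min RT preincubation with compounds; 15-min fluorescence change normalized to controls and Hill-fitted.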

[6] = Confirmatory screen NINDS Rhodamine qHTS for Zika virus inhibitors (AID 1347161); also: nearly all actives have a fitted effect of over 60% in size; also: potency is read from the fitted curve at half-maximal effect
In short: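 Single-chain NS2B-NS3 protease, 25 nM, pH 8.0; compounds preincubated 15 min. Activity: Rhodamine110 release from 1.5 microM substrate over 15 min, room temperature, data fitted to 4-parameter Hill.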

[7] = tested on: Zika virus NS2B-NS3 protease (linked); assay: 384 well plate NINDS AMC confirmatory qHTS for Zika virus inhibitors (AID 1347163); also: nearly all actives have a fitted effect of over 50% in size; also: potency is read from the fitted curve at half-maximal effect
In short: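 Enzyme (5, 30 or 60 nM final) first met test compounds for ~15 min. The AMC-tagged peptide Ac-VKTGKR-AMC followed at 30 microM. Fluorescence was then recorded at 25 min and scaled against no-enzyme and no-inhibitor wells.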

[8] = Vero cells viability qHTS for Zika virus inhibitors (AID 1347167)
In short: (§1)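 To flag cytotoxic protease inhibitors, viability is measured by ATP-dependent luminescence (CellTiter Glo) after cells attached overnight receive compound for 24 to 48 hours in DMEM with 4% FBS.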

[9] = HepG2 cells viability qHTS for Zika virus inhibitors (AID 1347168)
In short: as §1

[10] = Tertiary RLuc qRT-PCR qHTS assay for Zika virus inhibitors (AID 1347169); also: nearly all actives have a fitted effect of over 55% in size; also: potency is read from the fitted curve at half-maximal effect
In short: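 Orthogonal cell-based infection assay using recombinant ZIKV-RLuc (Cambodian) in Vero cells; compound added prior to virus at MOI 1-2. Incubation lasts 48-72 hrs at 37 degrees C before live-cell Renilla substrate is added and luminescence measured.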

[11] = tested on: Zika virus NS2B-NS3 protease (linked construct); assay: 384 well plate NINDS Rhodamine confirmatory qHTS for Zika virus inhibitors (AID 1347164); also: nearly all actives have a fitted effect of over 65% in size; also: potency is read from the fitted curve at half-maximal effect
In short: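 Compounds are incubated about 15 minutes with linked protease (5, 30 or 60 nM final). Rhodamine 110-tagged Ac-LKRR substrate (10 microM final) is added and fluorescence measured after 25 minutes.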

[12] = ZIKV-mCherry secondary qHTS for Zika virus inhibitors (AID 1347158); also: top concentration of the series differs between compounds
In short: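 This orthogonal imaging screen measured ZIKV-mCherry infection of Vero cells exposed to compound, MOI 1, 48-72 h. Percent infection came from segmented nuclei scored mCherry-positive above 3 SD of negative controls.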

SMILES	Potency [1]	Potency [2]	Potency [3]	Potency [4]	Potency [5]	Potency [6]	Potency [7]	outcome [8]	outcome [9]	Potency [10]	Potency [11]	Potency [12]
C=C1CCC2C(C)(C)CCC[C@]2(C)[C@H]1CC/C(C)=C/C(=O)O (some centres undefined)	44.1 µM (active)	39.3 µM (active)	11.1 µM (active)	3.55 µM (active)	5.62 µM (active)	4.94 µM (active)	2 µM (active)	inactive	inactive	inactive	–	–
C=CC1(C)C=C2CC[C@H]3[C@@](C)(C(=O)O)CCC[C@]3(C)C2CC1 (some centres undefined)	–	–	15.3 µM (active)	7.94 µM (active)	3.55 µM (active)	9.67 µM (active)	70.8 µM (active)	inactive	inactive	–	20 µM (active)	–
COc1cccc(CNc2ccc(S(=O)(=O)Nc3nc4ccccc4s3)cc2)c1O	–	–	3.93 µM (active)	3.55 µM (active)	6.31 µM (active)	3.93 µM (active)	–	inactive	inactive	0.186 µM (active)	–	inactive
CC(=O)OC12CC(C)C(OC(=O)c3ccccc3)C1/C=C(/C)C(OC(=O)c1ccccc1)CC(=O)C(C)(C)/C=C/C(C)C2=O (centres undefined)	–	–	4.64 µM (active)	6.31 µM (active)	7.08 µM (active)	3.68 µM (active)	–	inactive	inactive	2.76 µM (active)	35.5 µM (active)	–
CC1C(O)C(O)C2C(C(=O)OCCc3ccc(O)cc3)=COC(O[C@@H]3O[C@H](CO)[C@@H](O)[C@H](O)[C@H]3O)C12 (some centres undefined)	inactive	–	8.57 µM (active)	–	8.91 µM (active)	15.2 µM (active)	–	inactive	inactive	inactive	3.98 µM (active)	–
CCc1nnc(NS(=O)(=O)c2ccc(NC(=S)NC(=O)/C=C/c3ccc(F)cc3)cc2)s1	19.7 µM (active)	–	2.78 µM (active)	3.16 µM (active)	3.16 µM (active)	2.78 µM (active)	–	inactive	inactive	23.4 µM (active)	–	–
COc1cccc(OC)c1-c1cc(C(=O)N[C@@H](CC(C)C)C(=O)O)nn1-c1ccnc2cc(Cl)ccc12	–	–	17.5 µM (active)	22.4 µM (active)	10 µM (active)	12.4 µM (active)	31.6 µM (active)	inactive	inactive	inactive	inactive	inactive
Cc1ccccc1NC(=O)Nc1ccc(CN2C(=O)N([C@@H](CC(C)C)C(=O)N[C@@H](CC(=O)O)c3ccccc3)C(=O)C2(C)C)cc1	–	inactive	35 µM (active)	31.6 µM (active)	7.08 µM (active)	27.8 µM (active)	10 µM (active)	inactive	inactive	inactive	inactive	inactive
Cc1cc(C)c2nc(-c3ccccn3)cc(C(=O)Nc3ccc(S(=O)(=O)Nc4onc(C)c4C)cc3)c2c1	22.1 µM (active)	–	2.78 µM (active)	2 µM (active)	–	3.12 µM (active)	5.01 µM (active)	inactive	inactive	–	3.98 µM (active)	inactive
O=C1NC(=O)/C(=C/c2cccc(C(F)(F)F)c2)S1	17.5 µM (active)	–	4.41 µM (active)	2.51 µM (active)	3.55 µM (active)	3.93 µM (active)	100 µM (active)	–	inactive	18.6 µM (active)	20 µM (active)	–
Cc1ccccc1-n1nc(-c2c(-c3ccc(F)cc3)nn3c2NC[C@@H](CO)C3)ccc1=O	–	–	inactive	inactive	–	inactive	–	–	–	–	–	–
Cn1cc(-c2c[nH]c3ncnc(N4CCOCC4)c23)cn1	–	–	inactive	inactive	–	inactive	–	–	–	–	–	–
Cc1ccc2[nH]c(=O)c(C3=NN(C(=O)CCC(=O)O)C(c4ccc(Br)cc4)C3)c(-c3ccccc3)c2c1 (centres undefined)	44.1 µM (active)	49.4 µM (active)	3.93 µM (active)	6.31 µM (active)	3.16 µM (active)	3.93 µM (active)	inactive	inactive	inactive	–	inactive	–
C=C1C2CCC3CC2(CC(O)C2(O)C1CC(OC1OC(CO)C(O)C(O)C1O)C2(C)C)CC3(C)O (centres undefined)	inactive	–	–	20 µM (active)	8.91 µM (active)	9.61 µM (active)	35.5 µM (active)	inactive	inactive	inactive	0.501 µM (active)	–
CC1(C)CC=C(c2cnc3ccccc3c2)c2cc(C(=O)Nc3ccc(C(=O)O)cc3)ccc21	17.5 µM (active)	15.6 µM (active)	2.78 µM (active)	1.78 µM (active)	3.16 µM (active)	1.97 µM (active)	–	inactive	inactive	inactive	inactive	–
